NS1 inh: influenza NS1 inhibition; Potency, µM (titrated, usually from 46.1 µM), without a hit: top-dose activity, positive = more growth; AID 2326; 270,000 compounds, 0.4% hits; calls by dose curve; note: potency is the fitted concentration of half-maximal effect; actives are rising curves; nearly all actives have a fitted effect of over 50% in size
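A cell-based growth assay was used: compounds that relieve NS1-induced slow growth of budding yeast raise OD600. Assay medium was yeast nitrogen base with ammonium sulphate and -URA supplement, pH 6.0, with 2% galactose.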
Cruzain inh Det: cruzain (T. cruzi) inhibition with detergent. 200,000 compounds, 0.43% hits. purified cruzain, Z-FR-AMC fluorescence, 0.01% Triton. P25779. Potency, µM, for inactives: max response, negative = inhibition, usual class: inhibitors;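 note: potency is the fitted concentration of half-maximal effect; plate controls were neutral wells for no effect and buffer without enzyme for full effect; nearly all actives have a fitted effect of over 40% in size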
Target sequence (P25779 123-467 limits assumed): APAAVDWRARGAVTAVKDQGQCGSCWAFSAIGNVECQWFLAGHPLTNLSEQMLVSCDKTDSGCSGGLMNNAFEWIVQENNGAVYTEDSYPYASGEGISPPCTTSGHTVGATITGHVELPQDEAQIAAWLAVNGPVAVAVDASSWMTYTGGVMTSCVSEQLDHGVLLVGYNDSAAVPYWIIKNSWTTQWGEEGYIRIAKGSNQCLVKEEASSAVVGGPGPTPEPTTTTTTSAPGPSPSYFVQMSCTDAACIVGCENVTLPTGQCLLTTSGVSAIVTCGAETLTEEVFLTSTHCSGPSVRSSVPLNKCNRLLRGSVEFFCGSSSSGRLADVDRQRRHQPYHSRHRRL
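Detergent-containing run (0.01% Triton X-100) in acetate buffer pH 5.5 with 5 mM DTT: enzyme at 1.5 nM final, 15 min compound preincubation at room temperature, then 2 uM Z-FR-AMC substrate. Activity taken as 60 s fluorescence increase at 360/450 nm.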
Cruzain inh noDet: cruzain (T. cruzi) inhibition without detergent | purified cruzain, Z-FR-AMC fluorescence, no detergent | Potency, µM, without a hit: max response, negative = inhibition, hits mostly inhibitors | 200,000 compounds, 2.3% hits | AID 1476;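 note: potency is the fitted concentration of half-maximal effect; plate controls were enzyme without inhibitor for no effect and buffer without enzyme for full effect; nearly all actives have a fitted effect of over 40% in size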
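Purified cruzain at 1.5 nM, pre-incubated 15 min with compound at room temperature in 100 mM sodium acetate pH 5.5, 5 mM DTT, 0.00005% Triton X-100. Reaction started with 2 uM Z-FR-AMC; AMC fluorescence increase over 60 s gives rate.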
Flu NS1 inh: influenza NS1 function inhibition validation; 1,400 tested, under 10 active; shares compounds with NS1 inh; activity change, negative = inhibition, % at 32.9 µM; influenza NS1 function cell assay, 15-point titration; AID 492980; calls by dose curve; note: 0% is about no effect
PR8 titer: influenza NS1 inhibitors: inhibition of influenza A/PR/8/34 replication. shares compounds with NS1 inh. virus titer (log TCID50), log10 TCID50 at 5 µM. MDCK infected influenza A/PR/8/34, virus titer TCID50; hits give low values. 95 compounds, 30% hits; call rule not given here
Starred values were filed as active, the others as inactive. The sample as a whole holds a higher share of hits than the screen did. Unless noted, calls come from the whole dose curve; as a rule, active = well fitted curve in the direction sought with a large enough effect; inconclusive = small, poorly fitted or top-dose-only effect, or another doubt; inactive = no such curve, though single readings can be large; an effect the other way counts as inactive or inconclusive.

CCOC(=O)C1=C(C)N=c2s/c(=C/c3cccc(OCC(=O)O)c3)c(=O)n2C1c1ccc(F)cc1 (stereo not given) was read as NS1 inh 12%.
For COc1ccc(NC(=O)c2cc(C3CC3)on2)c(OC)c1 the results were NS1 inh inconclusive, Cruzain inh Det 0% and Cruzain inh noDet -6%.
For O=C(CSc1nc2ccc(Cl)cc2[nH]1)NC1CCCc2ccccc21 (stereo not given) the results were NS1 inh 4%, Cruzain inh Det -10% and Cruzain inh noDet -1%.
Screening Cc1c(C(=O)N(Cc2nccn2C)C(C)C)oc2c(F)cccc12 returned NS1 inh 5%.
`Cc1ccc(-c2c3c(=O)n(C)c(=O)n(C)c3c3c(C(F)(F)F)nc4ccccc4n23)cc1` gave Cruzain inh Det -1% and Cruzain inh noDet inconclusive.
`O=C(CC1N=C2c3ccccc3N=C(SCc3ccccc3F)N2C1=O)NCc1cccs1` (stereo not given) gave Cruzain inh Det -2% and Cruzain inh noDet 16%.
COCCn1c(=O)c(CCc2ccccc2)nc2cnc(N(C)C)nc21 was read as Cruzain inh Det -3% and Cruzain inh noDet inconclusive.
Screening O=C(NCc1ccco1)C1CCCN(S(=O)(=O)c2ccc(-n3cnnn3)cc2)C1 (stereo not given) returned NS1 inh 4µM*, Cruzain inh Det -3%, Cruzain inh noDet inconclusive and Flu NS1 inh 23.
For CCOC(=O)c1cnc2cc(-c3ccc(Cl)cc3)nn2c1-c1ccccc1 the results were Cruzain inh Det -2% and Cruzain inh noDet 7%.
O=C(Nc1ncc(S(=O)(=O)c2ccc([N+](=O)[O-])cc2)s1)c1cccnc1 was read as NS1 inh 5%.
For CCC(C)(C)C1CCc2c(sc(N)c2C(N)=O)C1 (stereo not given) the results were NS1 inh 12%, Cruzain inh Det -25% and Cruzain inh noDet inconclusive.
Screening CCN(CCCNC(=O)c1cc2c(=O)[nH]c3ccc(C)cc3c2s1)Cc1ccccc1 returned Cruzain inh Det -11% and Cruzain inh noDet -6%.
Cc1cc(C)nc(SCC(=O)Nc2nc(-c3ccccc3)c(-c3ccccc3)o2)n1 was read as NS1 inh 18%, Cruzain inh Det -4% and Cruzain inh noDet inconclusive.
`Cc1cc(C)nc(Nc2n[nH]c(COc3ccc4ccccc4c3)n2)n1` gave NS1 inh 2µM*, Cruzain inh Det 4%, Cruzain inh noDet inconclusive and Flu NS1 inh 15.
`COc1ccc(C(=O)Cn2nnc(-c3ccccc3NC(=O)c3ccco3)n2)cc1` gave NS1 inh 10µM*, Cruzain inh Det -16%, Cruzain inh noDet inconclusive and Flu NS1 inh 9.
For CCC(=O)Nc1nnc(SCc2cccc(F)c2)s1 the results were NS1 inh -6%.
`COc1ccccc1NC(=O)N(CCN(C)C)Cc1cc2cc(C)ccc2[nH]c1=O` gave NS1 inh -3%, Cruzain inh Det 0% and Cruzain inh noDet -4%.
For C[C@@](N)(/C=C\c1ccccc1)C(=O)O the results were NS1 inh 3%, Cruzain inh Det 2% and Cruzain inh noDet 6%.
Screening Cc1ccc(N2C(=O)CSC23C(=O)N(CC(=O)Nc2ccc(C(C)C)cc2)c2ccccc23)cc1C (stereo not given) returned Cruzain inh Det -6% and Cruzain inh noDet inconclusive.
Screening CCc1ccc(NC(=O)Nc2ccccc2OCc2cc(=O)n3ccccc3n2)cc1 returned Cruzain inh Det 3% and Cruzain inh noDet 6%.
For COc1cc2c(C(=O)N3CCN(c4ccc(C)cc4)C(C)C3)cn(CC(C)C)c(=O)c2cc1OC (stereo not given) the results were Cruzain inh Det -6% and Cruzain inh noDet inconclusive.
`O=C(c1ccco1)[C@@H]1[C@@H]2C(=O)N(c3ccc(F)cc3)C(=O)[C@@H]2C2c3ccccc3C=CN21` (stereo not given in full) gave NS1 inh 6%, Cruzain inh Det -6% and Cruzain inh noDet -8%.
Screening COC/C=C/C1=CC2=CC(=O)C(C)(OC(=O)c3ccc(Cl)nc3)C(=O)C2=CO1 (stereo not given) returned Cruzain inh Det -5% and Cruzain inh noDet 0%.
`C/C(=N\Nc1nc2ccc(Cl)cc2o1)c1ccccc1` gave NS1 inh 8.9µM* and Flu NS1 inh inconclusive.
For COc1ccc(C(=O)Nn2c(SCc3cccc([N+](=O)[O-])c3)nc3ccccc3c2=O)cc1 the results were NS1 inh inconclusive, Cruzain inh Det -5% and Cruzain inh noDet inconclusive.
CCCN(C(=O)c1coc(=O)c2ccccc12)c1ccccc1C was read as Cruzain inh Det -2% and Cruzain inh noDet -1%.
`Cc1ccc(-n2c(SCC(=O)Nc3ccc4c5c(cccc35)CC4)nc(O)cc2=O)cc1` gave NS1 inh inconclusive, Cruzain inh Det inconclusive and Cruzain inh noDet 71%.
Screening Cc1cc2cc(CNC(=O)c3ccc(S(=O)(=O)N4CCOCC4)cc3)ccc2n1C returned NS1 inh 11µM*, Cruzain inh Det -5%, Cruzain inh noDet -14% and Flu NS1 inh 0.
For COc1ccc(NC(=S)N(CCc2c(C)[nH]c3ccc(C)cc23)Cc2cccs2)cc1 the results were NS1 inh 11µM*, Cruzain inh Det 0%, Cruzain inh noDet inconclusive and Flu NS1 inh -25.
For O=[N+]([O-])c1ccc(Oc2ccc(-c3cnc4ccccc4n3)cc2[N+](=O)[O-])cc1 the results were NS1 inh 0%, Cruzain inh Det -2% and Cruzain inh noDet inconclusive.

Screening results deposited in PubChem BioAssay by National Center for Advancing Translational Sciences (NCATS).
